# Measured values taken from PubChem BioAssay AID540267 (National Center for Advancing Translational Sciences (NCATS), 2011).
# Among all 340,000 compounds or so, about 530 (0.16%) were called active. Inconclusive results (about 2%) are left out. The entries come from a sample that favours actives as a whole. Values without a mark were called inactive. No stated cut-off is given here; in the data, active means activity change below about -80%; inconclusive means between about -30% and that limit; inactive means weaker than that.
# Experiment: Small Molecules that selectively kill Giardia lamblia: qHTS;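 further: parasites exposed to compound for two days anaerobically before the ATP read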
# Settings: Giardia lamblia trophozoite viability; at 7.66 µM; active compounds read low
# Summary of the method: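 Viability, read as ATP luminescence: trophozoites at 100 cells/well, compound added, 48 hrs anaerobic at 37 deg C, then 15-30 min room-temperature development before reading.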
# On the % scale 0 is the no-effect control and ±100 the full control effect.
row,Compound,activity change
1,O=C(CCc1ccccc1)Nc1ncc([N+](=O)[O-])s1,-95.3% (active)
2,COc1cc2c(cc1OC)C(/C=C/c1ccco1)=NCC2,-3.82%
3,NC(=O)c1ncn([C@@H]2O[C@H](CN=C3NS(=O)(=O)c4ccccc43)[C@@H](O)[C@H]2O)n1,-14.2%
4,CN(CCO)c1ccc(/C=N/Nc2nncc3ccccc23)cc1,-87.9% (active)
5,O=c1c([N+](=O)[O-])cccn1Cc1ccc(F)cc1Cl,-94.3% (active)
6,CC1CC(C)(C)CC2(C1)NC(=O)N(CC(=O)Nc1nccs1)C2=O (configuration not stated),7.14%
7,CC1(C(=O)NCCc2c[nH]c3ccccc23)C=CC2(CCCCC2)N1C(=O)c1ccccc1 (configuration not stated),17.9%
8,COc1ccc(S(=O)(=O)Nc2cccc3cccnc23)c(N)c1,-6.45%
9,NS(=O)(=O)c1ccc(NC(=O)CSc2nnc3c(n2)[nH]c2ccccc23)cc1,-21.1%
10,CC(C)=CCN1CCN(CCCc2ccccc2)CC1CCO (configuration not stated),23.8%
11,C[C@H](CO)N1C[C@H](C)[C@H](CN(C)C(=O)Nc2ccc(C(F)(F)F)cc2)Oc2c(NC(=O)c3ccncc3)cccc2C1=O,-89.7% (active)
12,O=C(NCC1CC1)C1(C(F)(F)F)C/C(=C\CCO)CCCO1 (configuration not stated),-14.8%
13,Cc1ccc(NC(=O)C(C)OC(=O)Cc2c[nH]c3ccccc23)cc1S(=O)(=O)N1CCOCC1 (configuration not stated),-9.72%
14,CCN(CC)CCCNC(=O)c1c(O)c2cc(F)cc3c2n(c1=O)C(C)CC3 (configuration not stated),31%
15,O=[N+]([O-])c1ccc(C=NN=Cc2ccc([N+](=O)[O-])cc2)cc1,12.5%
16,C/C(CC(=O)Nc1ccc(C)cc1C)=N\NC(=O)C(C)C,-14.4%
17,O=C(Cc1c(F)cccc1Cl)Nc1ncc([N+](=O)[O-])s1,-90.9% (active)
18,Cn1c(-c2ccco2)nc2cc3ccccc3cc21,-82.6% (active)
19,COC(=O)CCc1ccccc1S(=O)(=O)N(CCC(=O)OC)Cc1ccccc1,9.42%
20,COc1cc(SC)ccc1C(=O)Nc1nc(C)cs1,-94.7% (active)
21,COC(=O)C1=C(C)N(C)C(=O)NC1c1ccc([N+](=O)[O-])o1 (configuration not stated),-87.4% (active)

row,Compound,activity change
1,CC(Nc1nc(N2CCOCC2)nc2ccccc12)c1ccccc1 (configuration not stated),4.71%
2,CN(c1ccccc1)S(=O)(=O)c1cccc(NC(=O)Cc2c(F)cccc2Cl)c1,6.09%
3,C=C1CCN(Cc2ccc(OC)cc2)S(=O)(=O)c2ccccc21,23.9%
4,O=[N+]([O-])c1ncc(Br)cc1Nc1ccccc1,-90.1% (active)
5,CC1CC(C)CN(c2oc(-c3ccc(OCc4ccc(Cl)cc4)cc3)nc2C#N)C1 (configuration not stated),25.3%
6,COc1ccc(CN2CCC(=O)c3ccccc3S2(=O)=O)cc1,-21.5%
7,Cc1ncc([N+](=O)[O-])n1CCOC(=O)c1ccc(Br)cc1,-80.4% (active)
8,N/C(=N\OC(=O)Cc1ccccc1[N+](=O)[O-])c1ccc(Br)cc1,-8.48%
9,COc1ccccc1Nc1cc(C(=O)NCCCN(C)C2CCCCC2)c2ccccc2n1,-11.5%
10,CCOc1ccc(NC(=O)CN(C)C(=O)Cn2c(=O)cnc3ccccc32)cc1OCC,3.18%
11,NC(CSC1(c2ccccc2)c2ccccc2-c2ccccc21)C(=O)O (configuration not stated),-0.132%
12,COC(=O)C(C)N=Cc1ccccc1 (configuration not stated),-3.67%
13,O=[N+]([O-])c1cccc(/C=N/Nc2ncc(Br)cn2)c1,23.3%
14,Cc1cccc(/C=N/NC(=O)CNc2cccc3ccccc23)n1,-9.25%
15,Cc1cc(C(=O)N/N=C/c2cc([N+](=O)[O-])cc(C)c2O)n[nH]1,-15.8%
16,O=[N+]([O-])c1ccccc1Nc1ccc(O)cc1,-6.38%
17,O=C(Nc1ncc([N+](=O)[O-])s1)C1COc2ccccc2O1 (configuration not stated),-95.9% (active)
18,Cc1ccc2oc(C(=O)N3CCN(C)C[C@@H]3C(C)C)c(C)c2c1,11.8%
19,COc1ccc2nc(N3C(=O)C(O)=C(C(=O)c4ccco4)C3c3ccco3)sc2c1 (configuration not stated),1.49%
20,O=C(O)C1CCC(CNS(=O)(=O)c2ccc(Br)cc2)CC1 (configuration not stated),18.6%
21,COC(=O)N/N=C/c1c[n+]([O-])c2ccccc2[n+]1[O-],-80.1% (active)

row,Compound,activity change
1,CCOC(=O)C1CCCN(C(=O)COc2ccc(N(C)S(=O)(=O)c3ccc(C)cc3)cc2)C1 (configuration not stated),-1.39%
2,O=C1CC(c2ccccc2)CC2=C1C(c1ccco1)n1nc(C(F)(F)F)nc1N2 (configuration not stated),14.6%
3,CCc1ccc(OCCCn2c(CCCNC(=O)C3CCCCC3)nc3ccccc32)cc1,-7.56%
4,COc1ccc(CN2CCc3nc(Nc4ccccc4)ncc3C2)c(OC)c1OC,-13.9%
5,COc1ccc(CN(Cc2ccccc2)C(=O)c2ccc(O)cc2)cc1COc1ccc(NC(C)=O)cc1,41.3%
6,Cc1ccc(CNC(=O)C2(C(F)(F)F)C/C(=C\CCO)CCCO2)o1 (configuration not stated),-14.6%
7,O=C(c1ccc2nc(N3CCOCC3)sc2c1)N1CCN(c2ccc(Cl)cc2)CC1,-10.4%
8,COc1cc(Cl)c(C)cc1NC(=O)CSc1nnc(-c2ccco2)n1CC(C)C,6.88%
9,CN1C(=O)c2ccc(C(=O)Nc3ccc(Br)cn3)cc2C1=O,6.68%
10,CC(C)Cc1nnc(NC(=O)CCc2ccccc2)s1,-6.99%
11,CCOc1ccc(C(C)=O)cc1CSc1nnc(-c2ccncc2)n1CCOC,1.79%
12,CCN(CC)S(=O)(=O)c1ccc(N2CCOCC2)c(NC(=O)c2ccc(=O)n(C)n2)c1,-7.96%
13,CC(C)C(C)NC(=O)COc1nc2ccccc2nc1N(C)C1CCCCC1 (configuration not stated),0.279%
14,O=[N+]([O-])/C=C1\CCCCCN1,-16.8%
15,O=C(Nc1cccc2cccnc12)C(F)(F)F,11.7%
16,COC(=O)c1ccc(NC(=O)CN(c2ccc(C)cc2)S(=O)(=O)c2c(C)n[nH]c2C)cc1,12.5%
17,CCCCNC(=O)Cn1c(SCc2cccc(Cl)c2)nc2ccncc21,12.3%
18,c1ccc2c(C[n+]3csc4ccccc43)cccc2c1,3.49%
19,CCOC(=O)CSc1nnc(CNC(=O)c2ccco2)n1-c1ccc(F)cc1,-0.714%
20,Cc1ccc(-c2nc3ccccn3c2Nc2ccc(F)cc2)o1,13.3%
21,O=S(=O)(c1cccc(C(F)(F)F)c1)N1CCN(c2nc(-c3cccs3)nc3ccccc23)CC1,27.4%

row,Compound,activity change
1,CN(C)Cc1cn(-c2ccccc2)nc1-c1ccccc1,2.86%
2,COc1ccc(CCn2c3c(c(=O)[nH]c2=S)CN(C(C)C)CN3)cc1OC,-2.67%
3,Cc1ccc(S(=O)(=O)N2CCN(c3nc(-n4cnc5ccccc54)nc4ccccc34)CC2)cc1,11.1%
4,CC(C)(C)c1cc(C(=O)N/N=C/c2ccc([N+](=O)[O-])s2)n[nH]1,-93% (active)
5,COc1cc(SC)ccc1C(=O)N(Cc1ccccc1)c1ccccc1,-27.1%
6,O=C(NNC(=O)c1ccccc1[N+](=O)[O-])Nc1ccccc1C(F)(F)F,-21.9%
7,COc1ccc(C2NC(=O)N(C)C(C)=C2[N+](=O)[O-])cc1 (configuration not stated),22.3%
8,COC(=O)C(CC(C)C)NS(=O)(=O)c1cc(Br)ccc1Br (configuration not stated),-10.7%
9,CCN(CC)c1nc(C#N)nc(OC)n1,-9.05%
10,Cc1noc(NS(=O)(=O)c2ccc(NC(=O)c3oc4ccc(F)cc4c3C)cc2)c1C,6.55%
11,O=C1C2C(c3ccccc3)CC=CC2C(c2ccoc2)N1Cc1ccccc1 (configuration not stated),-9.66%
12,CCOc1ccc(NC(=O)CSc2nnc3c(n2)[nH]c2ccc(S(=O)(=O)N4CCOCC4)cc23)cc1,-27.7%
13,O=C(Nc1cc(S(=O)(=O)N2CCCCC2)ccc1Cl)C1COc2ccccc2O1 (configuration not stated),9.58%
14,Cn1c(SCC(=O)Nc2ccc(Br)cc2F)nnc1-c1ccco1,-12.3%
15,CCCN1CCC(=O)N(C(CSc2ccc(C)cc2)Cc2ccccc2)CC1 (configuration not stated),13%
16,C/[N+]([O-])=C\c1ccc([N+](=O)[O-])o1,-92.7% (active)
17,O=C(c1ccc2c(=O)n(Cc3ccco3)c(=S)[nH]c2c1)N1CCCC1,4.07%
18,CC1(C)c2[nH]c3ccccc3c2C[C@H]2C(=O)N(N)CC(=O)N21,-11.4%
19,COc1ccc(C(CCN2CCOCC2)c2c(OC)cc(OC)c3c2OC(=O)CC3c2ccc(OC)cc2)cc1 (configuration not stated),12.9%
